Bioassay records (PubChem)
Most compounds without a hit are left out; they make up all but 8.5% or so of the library.
ALDH1A1 block – qHTS Assay for Inhibitors of Aldehyde Dehydrogenase 1 (ALDH1A1) | Aldehyde dehydrogenase 1A1 (Homo sapiens), P00352 | Purified ALDH1A1, NADH fluorescence, propionaldehyde substrate | Potency, µM (highest dose often 75.3 µM), inactives show at the top dose activity, negative = inhibition, usual class: inhibitors | actives 7.3% (n = 220,000);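 further: potency means the concentration at half of the fitted maximal effect; plate controls were no enzyme wells and a reference inhibitor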
Target sequence (P00352 whole entry, looked up): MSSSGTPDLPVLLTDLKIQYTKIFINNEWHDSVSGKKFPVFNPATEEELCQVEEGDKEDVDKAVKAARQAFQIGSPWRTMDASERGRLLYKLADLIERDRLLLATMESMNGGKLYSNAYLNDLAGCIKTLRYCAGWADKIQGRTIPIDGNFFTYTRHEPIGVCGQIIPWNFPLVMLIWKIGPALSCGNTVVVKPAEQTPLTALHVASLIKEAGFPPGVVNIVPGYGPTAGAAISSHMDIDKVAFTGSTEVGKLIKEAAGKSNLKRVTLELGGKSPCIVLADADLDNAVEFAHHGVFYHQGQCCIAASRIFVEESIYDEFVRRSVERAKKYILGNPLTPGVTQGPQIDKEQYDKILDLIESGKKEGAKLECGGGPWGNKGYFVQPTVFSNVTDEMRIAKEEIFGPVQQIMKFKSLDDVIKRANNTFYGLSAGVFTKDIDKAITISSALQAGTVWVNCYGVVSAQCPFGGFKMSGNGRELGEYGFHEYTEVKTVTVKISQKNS
JMJD2E inh – qHTS Assay for Inhibitors of Human Jumonji Domain Containing 2E (JMJD2E) | JMJD2E catalytic domain, FDH-coupled NADH fluorescence (FDH is formaldehyde dehydrogenase) | AID 2147, 2009 | Potency, µM (highest dose often 57.1 µM), inactives show top-dose activity change, negative = inhibition, actives largely listed as inhibitors | actives 1.6% (n = 230,000) | Lysine-specific demethylase 4E (Homo sapiens), B2RXH2;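 further: potency means the concentration at half of the fitted maximal effect; 0% = wells with enzyme and -100% = buffer wells without enzyme; nearly all actives have a fitted effect of over 50% in size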
Coupling enz – qHTS Assay for Inhibitors of Fructose-1,6-bisphosphate Aldolase from Giardia Lamblia: Coupling assay counterscreen. coupling enzyme system counterscreen, AmpLite Red fluorescence. activity change, negative = inhibition, % at 58.2 µM, hits read low. actives 0.67% (n = 290,000); in the data active means activity change below about -30%
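Activity here indicates interference with the coupling reaction, not aldolase inhibition. Compounds at 57.5 uM final met coupling enzymes for 10 min at RT; substrate and AmpLite Red detection followed, with a 525/598 nm fluorescence read after 20 min.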
Sfp PPTase inh – qHTS Assay for Inhibitors of Bacillus subtilis Sfp phosphopantetheinyl transferase (PPTase); 4'-phosphopantetheinyl transferase ffp (Bacillus subtilis), Q9F4F7; Biochemical Sfp PPTase activity, qHTS; Potency, µM, for the others: largest response in the series, negative = inhibition, hits mostly inhibitors; actives 3.5% (n = 310,000); AID 1490, 2009; active means well fitted curve in the direction sought with a large enough effect; inconclusive means small, poorly fitted or top-dose-only effect, or another doubt; inactive means no such curve, though single readings can be large; an effect the other way counts as inactive or inconclusive;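 further: the enzyme is Sfp with the accession as filed and its product quenches rhodamine fluorescence; potency means the concentration at half of the fitted maximal effect; 0% = enzyme reaction without inhibitor and -100% = no enzyme wells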
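Step 1, compound plus 15 nM Sfp-PPTase, 15 min, room temperature. Step 2, add rhodamine-CoA (5 uM) and BHQ-2-YbbR (12.5 uM). Step 3, read 525/598 nm fluorescence at 0 and 30 min.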
NPSR antagonist – qHTS Assay for Antagonists of the Neuropeptide S Receptor: cAMP Signal Transduction; CHO-NPSR cells, cAMP TR-FRET, antagonist mode; Potency, µM (titrated, usually from 38.3 µM), for the others: top-dose activity change, negative = inhibition, actives largely listed as inhibitors; actives 1% (n = 220,000); active means well fitted curve in the direction sought with a large enough effect; inconclusive means small, poorly fitted or top-dose-only effect, or another doubt; inactive means no such curve, though single readings can be large; an effect the other way counts as inactive or inconclusive; further: potency means the concentration at half of the fitted maximal effect; nearly all actives have a fitted effect of over 50% in size
GoLoco inh red – qHTS Assay for Inhibitors of RGS12 GoLoco Motif Activity (Red Fluorophore) | Guanine nucleotide-binding protein G(i) subunit alpha-1 (Homo sapiens), P63096 | Gai1:RGS12 GoLoco peptide FP, rhodamine, 10 min | Potency, µM (series often up to 61.6 µM), without a hit: top-dose activity, negative = inhibition, hits mostly inhibitors | actives 0.44% (n = 230,000) | AID 880, 2007; active means well fitted inhibition curve with a large enough effect, not every such curve was filed as active; inactive means no such curve, though single readings can be large or run the other way; further: potency means the concentration at half of the fitted maximal effect; nearly all actives have a fitted effect of over 30% in size
Starred values were filed as active, the others as inactive; ? = inconclusive; nt = no result shown; [ ] = another dose, or the depositor's remark. Unless noted, the call rests on the fitted dose curve; in most records, active means well fitted inhibition curve with a large enough effect (not every such curve was filed as active); inconclusive means small, poorly fitted or top-dose-only effect, or another doubt; inactive means no such curve, though single readings can be large or run the other way. Unless noted, on the % scale 0 is the no-effect control and ±100 the full control effect.

SMILES	ALDH1A1 block	JMJD2E inh	Coupling enz	Sfp PPTase inh	NPSR antagonist	GoLoco inh red
CCN(Cc1nc(-c2ccc(C)cc2)no1)C(=O)c1ccco1	nt	nt	2	1%	nt	nt
CCOC(=O)c1[nH]c2cc3c(cc2c1NC(=O)CN1CCN(CCO)CC1)OCO3	nt	?	0	4%	-2%	-2%
O=C(CCc1ccccc1)NN1C(=O)C2C3C=CC(O3)C2C1=O (stereo not given)	14%	-10%	4	10µM*	23%	-6%
Fc1ccc(NC(=S)N2N=CCC2c2ccccc2)cc1 (stereo not given)	7.1µM*	1%	-7	6%	10%[46.1 µM]	-1%
Cc1ccc(/C=C2/CNC/C(=C\c3ccc(C)cc3)C2=O)cc1	nt	nt	1	-5%	nt	nt
O=C(/C=C/c1ccc(OC(F)F)cc1)OCC(=O)N1CCN(C(=O)c2ccco2)CC1	18µM*	-5%	2	-8%	-8%	-6%
COc1ccccc1-c1ccc(/C=C2\C=CC(=O)O2)o1	nt	?	3	?	-21%	39%
CCOc1ccccc1NC(=S)NCc1ccco1	28µM*	5%	0	-7%	-3%[46.1 µM]	4%
CCOc1ccccc1CNC(=O)Cn1nc(C)c2c(C)n(-c3ccc(C)cc3)nc2c1=O	nt	nt	3	-26%	nt	nt
Cc1onc(-c2ccccc2)c1CNS(=O)(=O)c1cccc(Br)c1	2.8µM*	1%	7	-5%	25%	4%
CCOC(=O)c1ccc(NC(=O)NCc2cccnc2)cc1	nt	nt	0	-1%	nt	nt
Cc1[nH]c2ccccc2c1C1=NNC(=Nc2ccc(F)cc2)SC1	20µM*	-6%	1	22µM*	-17%[46.1 µM]	20%
CCCN(CCC)C(=O)c1cc([N+](=O)[O-])cc2c1-c1ccc([N+](=O)[O-])cc1C2=C(C#N)C#N	nt	?	-32*	50µM*	20%[7.67 µM]	6%
COc1ccccc1-n1c(-c2cn(C)nc2C)n[nH]c1=S	?	1%	5	56µM*	5%	0%
Cc1cccc(-n2c(-c3ccco3)n[nH]c2=S)c1	-7%	?	-5	-15%	-28%	0%
O=C(CSc1nc2[nH]ncc2c(=O)n1-c1ccccc1Br)NCc1ccco1	13µM*	-24%	1	17%	-11%[46.1 µM]	1%
Cc1cc(Cl)c(S(=O)(=O)N2CCSCC2)cc1OCC(=O)NC1CCCCC1	7.9µM*	3%	1	-5%	-19%[46.1 µM]	-2%
C=C[C@@H](C1=CC(=O)C(OC)=C(OC)C1=O)c1ccccc1	-10%	?	-45*	11µM*	nt	-8%
NC(=O)Cn1c2[n+](c3ccccc31)CC(O)CS2 (stereo not given)	11µM*	1%	0	2%	-4%[46.1 µM]	6%
CCOc1ccc(S(=O)(=O)NC2CCCCCC2)cc1	?	-4%	3	2%	10%	2%
COc1cc(NC(=O)CSc2nc3[nH]ncc3c(=O)n2-c2ccccc2C)cc(OC)c1OC	?	0%	6	13%	2%	0%
Cc1ccsc1C=C1C(=O)c2ccccc2C1=O	?	-21%	1	3%	-12%[46.1 µM]	-1%
COc1ccc(NC(=O)/C(=C\c2ccc(OS(=O)(=O)c3ccc(C)cc3)cc2)NC(=O)c2ccccc2)cc1	1µM*	1%	nt	-11%	-12%[46.1 µM]	1%
O=C(NCCOc1ccccc1)O[C@@H]1C(=O)c2cc(Br)ccc2O[C@H]1c1ccc2c(c1)OCO2	2%	4%	-1	26%	nt	3%
Cc1nn(-c2ccccc2)c2c1C1(C(=O)N3c4c(cccc41)C(C)CC3(C)C)C(C#N)=C(N)O2 (stereo not given)	0.25µM*	?	-59*	-8%	-13%[46.1 µM]	-7%
SMILES	ALDH1A1 block	JMJD2E inh	Coupling enz	Sfp PPTase inh	NPSR antagonist	GoLoco inh red
CCN(Cc1ccccc1)S(=O)(=O)c1ccc(C(=O)N2CCN(c3nc4ccccc4s3)CC2)cc1	-2%	-4%	6	1%	10%	-4%
O=C(C1CCC(CNS(=O)(=O)c2cccs2)CC1)N1CCN(c2ccc(Cl)cc2)CC1 (stereo not given)	nt	nt	nt	5%	nt	nt
CCOc1ccc(NC(=O)CN(C)C(=O)c2cccnc2Sc2ccc(C)c(C)c2)cc1OCC	nt	nt	0	-1%	nt	nt
O=C(CC1C(=O)NCCN1Cc1cccc(C(F)(F)F)c1)NCCc1cnccn1 (stereo not given)	nt	nt	nt	17%	nt	nt
CC1CC2=C(NC(=S)NC2c2ccc(F)cc2)/C(=C/c2ccc(F)cc2)C1 (stereo not given)	3.5µM*	-6%	2	-25%	-13%[46.1 µM]	-2%
Cc1c(NC(=O)c2c(N)sc3c2CCCC3)c(=O)n(-c2ccccc2)n1C	?	-26%	-10	28µM*	-13%	-4%
CCOC(=O)c1ccc(NC(=S)NC(=O)c2cncc(Br)c2)cc1	nt	nt	1	-27%	nt	nt
C[C@H](N=C(NC#N)Nc1ccncc1)C(C)(C)C	-5%	-8%	-2	-6%	nt	10%
O=C(CSc1nnc(CNC(=O)c2c(F)cccc2Cl)o1)Nc1ccc2c(c1)OCCO2	18µM*	0%	2	9%	-19%[46.1 µM]	0%
O=C1c2cccc(OCc3ccc(F)cc3)c2CCN1Cc1ccccc1	-8%	8%	-24	?	-49%	-13%
CC(C)[C@H](O)C1=CCCCC1=O	5%	-2%	-2	2%	nt	-5%
COC(=O)c1ccc(C(=O)OC)c(NC(=O)COc2ccccc2OC)c1	13µM*	-7%	0	-24%	-20%[46.1 µM]	16%
Cc1cc(Sc2nc(NC(C)C)nc(NC(C)C)n2)nc(Cl)n1	?	-6%	4	-11%	-7%	8%
C=CCN(C(=O)CNC(=O)c1ccco1)C(C(=O)NC1CCCC1)c1ccc(OC)cc1 (stereo not given)	nt	nt	-4	4%	nt	nt
CCOC(=O)C1CCN(C(c2cc3ccc(C)cc3[nH]c2=O)c2nnnn2C2CCCCC2)CC1 (stereo not given)	?	?	-4	35µM*	?	0%
CCOC(=O)c1ccc(N2C(=O)C=CC2=O)cc1	0.063µM*	2%	-4	3.5µM*	?	-29%
CN(C)/C=C1/C(=O)N(c2ccc([N+](=O)[O-])cc2)N=C1c1ccccc1	16µM*	?	6	-2%	-32%	3%
CC1CCCCN1CCCNC(=O)c1ccc2nc(N3CCCCC3)sc2c1 (stereo not given)	nt	nt	1	14%	nt	nt
CO/N=C/c1ccc(N2CCCC2)c([N+](=O)[O-])c1	?	-1%	-3	6%	-16%	-2%
